Results published in PubChem BioAssay.
The source made the active and inactive calls. Unless noted, no rule for the calls is given here.

How the values were obtained:
[1] = test system: Wnt5a (protein binding on small-molecule microarray); assay: Wnt5a binders on small-molecule microarray, primary screen, biophysical, 635/667 nm fluorescence (AID 1142); conditions: 635 nm fluorescence, higher = more signal;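 also: fluorescence read at 667 nm with signal to noise per printed feature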
[2] = cell viability in Huh7 cells, primary screen, cytotoxicity control for HCV replication inhibitor project, CellTiter-Glo luminescence, basal, 48 h (AID 1143); conditions: Huh7 HCV replicon, higher = more signal, called active from +8 up or from −8 down;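 also: Huh7 hepatoma cells carrying a hepatitis C replication reporter with no stimulus; test concentration not given here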
[3] = P. aeruginosa biofilm formation inhibitors, primary screen, PAO1 strain, BacTiter-Glo luminescence, LB-PBS (AID 1144); conditions: 12 h, higher = more signal
[4] = CREB reporter modulators without forskolin, primary screen, cell-based, PC12, CRE-LacZ reporter, unstimulated (AID 1145); conditions: no forskolin, luminescence, 4.5 h, higher = more signal, called active from +8 up or from −8 down
[5] = CREB reporter modulators under forskolin, primary screen, cell-based, PC12, CRE-LacZ reporter, forskolin-stimulated (AID 1146); conditions: luminescence, 4.5 h, higher = more signal, called active from +8 up or from −8 down;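 also: PC12 cells with 6xCRE LacZ reporter stimulated by forskolin 10 µM; beta-galactosidase reporter signal reflecting CREB driven transcription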
[6] = target: Streptavidin (Streptomyces avidinii) (UniProt P22629); assay: streptavidin binders on small-molecule microarray, primary screen, artefact control for SMM compound annotation, biophysical, 635/667 nm fluorescence (AID 1147); conditions: streptavidin binding, higher = more signal;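 also: signal reflects streptavidin binding to arrayed compounds as a control protein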
[7] = small-molecule binders of probe aInhba, primary screen, biochemical, small-molecule microarray, 635/667 nm fluorescence (AID 1148); conditions: higher = more signal;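 also: score merges 667nm spot fluorescence with signal-to-noise for antibody binding to printed compounds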
Torsin-1A (Homo sapiens) [8] = target: Torsin-1A (Homo sapiens) (UniProt O14656); assay: torsin A binders from cell lysate, primary screen, small-molecule microarray, wild-type, 635/667 nm (AID 1149); conditions: COS7 hTOR1A-WT lysate, 635 nm fluorescence, higher = more signal
Torsin-1A (Homo sapiens) [9] = target: Torsin-1A (Homo sapiens) (UniProt O14656); assay: small-molecule binders of mutant TOR1A in lysate, primary screen, cell lysate, small-molecule microarray, COS7 lysate, 635/667 nm fluorescence (AID 1150); conditions: COS7 hTOR1A mutant lysate, 635 nm fluorescence, higher = more signal;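 also: score pools 667 nm emission and signal to noise measuring lysate protein binding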
[10] = test system: Sonic hedgehog protein (Shh); assay: small-molecule binders of Shh protein, primary screen, biochemical, small-molecule microarray, 635/667 nm fluorescence (AID 1151); conditions: small-molecule microarray binding, 635 nm fluorescence; higher = more signal;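 also: Shh protein binding to compounds spotted on small-molecule microarray slides; score combines spot fluorescence intensity with signal-to-noise across triplicate slides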
[11] = E. coli DRC41 culture turbidity changes, primary screen, E. coli filamentation inducer project, strain DRC41, OD650, 48 h (AID 1152);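 also: E. coli MC1000 strain DRC41 lacking acrAB efflux pump and sulA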; conditions: E. coli DRC41 (acrAB sulA), higher = more signal, called active from +8 up or from −8 down
[12] = small-molecule binders of probe aLefty1, primary screen, biochemical, small-molecule microarray, 635/667 nm fluorescence (AID 1153); conditions: higher = more signal;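 also: score merges spot fluorescence with signal-to-noise ratio from the scanned slide images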
[13] = PSAC antagonists in infected red cells, primary screen, cell-based, P. falciparum Indochina, OD700, 1 h (AID 1154); conditions: P. falciparum Indochina infected RBC osmotic lysis, higher = more signal, called active from +8 up or from −8 down
[14] = PSAC antagonists in infected red cells, primary screen, cell-based, P. falciparum Indochina, OD700, 2 h (AID 1155);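 also: lysis reports solute entry through the parasite surface anion channel PSAC; channel blockers reduce lysis of infected cells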; conditions: P. falciparum Indochina infected erythrocytes, osmotic lysis OD700; higher = more signal, called active from +8 up or from −8 down
[15] = osmotic lysis modulators in infected erythrocytes, primary screen, PSAC antagonist project, cell-based, P. falciparum Indochina, OD700, 3 h (AID 1156); conditions: higher = more signal, called active from +8 up or from −8 down
[16] = PSAC antagonists in infected red cells, primary screen, cell-based, P. falciparum Indochina, OD700, 18 h (AID 1157); conditions: P. falciparum Indochina infected erythrocytes, osmotic lysis OD700, 18 h; higher = more signal, called active from +8 up or from −8 down
[17] = modulators of S6 phosphorylation in cells, primary screen, cell-based, A549, cytoblot, luminescence, serum-stimulated (AID 1158); conditions: A549 phospho-S6 cytoblot, 5 h, higher = more signal;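 also: serum-stimulated A549 lung adenocarcinoma cells; signal is phosphorylated S6 detected by cytoblot immunostaining with HRP secondary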
[18] = target: NADPH oxidase 2 (Homo sapiens) (UniProt P04839); assay: NOX2-dependent H2O2 signal modulators, primary screen, NOX inhibitor project, cell-based, HEK293-NOX2, PMA-stimulated, Amplex Red fluorescence (AID 1159); conditions: 45 min, higher = more signal, called active from +8 up or from −8 down; also: test concentration not given here
[19] = target: NADPH oxidase 4 (Homo sapiens) (UniProt Q9NPH5); assay: NOX4-dependent H2O2 signal modulators, primary screen, NOX inhibitor project, cell-based, HEK293-NOX4, tetracycline-induced, Amplex Red fluorescence (AID 1160); conditions: 45 min, higher = more signal, called active from +8 up or from −8 down
[20] = target: NADPH oxidase 5 (Homo sapiens) (UniProt Q96PH1); assay: NOX5-dependent H2O2 signal modulators, primary screen, NOX inhibitor project, cell-based, HEK293-NOX5, Amplex Red fluorescence (AID 1161); conditions: HEK293-NOX5, ionomycin, 45 min, higher = more signal
Sequence of NADPH oxidase 5 (Homo sapiens) (Q96PH1 whole entry, looked up): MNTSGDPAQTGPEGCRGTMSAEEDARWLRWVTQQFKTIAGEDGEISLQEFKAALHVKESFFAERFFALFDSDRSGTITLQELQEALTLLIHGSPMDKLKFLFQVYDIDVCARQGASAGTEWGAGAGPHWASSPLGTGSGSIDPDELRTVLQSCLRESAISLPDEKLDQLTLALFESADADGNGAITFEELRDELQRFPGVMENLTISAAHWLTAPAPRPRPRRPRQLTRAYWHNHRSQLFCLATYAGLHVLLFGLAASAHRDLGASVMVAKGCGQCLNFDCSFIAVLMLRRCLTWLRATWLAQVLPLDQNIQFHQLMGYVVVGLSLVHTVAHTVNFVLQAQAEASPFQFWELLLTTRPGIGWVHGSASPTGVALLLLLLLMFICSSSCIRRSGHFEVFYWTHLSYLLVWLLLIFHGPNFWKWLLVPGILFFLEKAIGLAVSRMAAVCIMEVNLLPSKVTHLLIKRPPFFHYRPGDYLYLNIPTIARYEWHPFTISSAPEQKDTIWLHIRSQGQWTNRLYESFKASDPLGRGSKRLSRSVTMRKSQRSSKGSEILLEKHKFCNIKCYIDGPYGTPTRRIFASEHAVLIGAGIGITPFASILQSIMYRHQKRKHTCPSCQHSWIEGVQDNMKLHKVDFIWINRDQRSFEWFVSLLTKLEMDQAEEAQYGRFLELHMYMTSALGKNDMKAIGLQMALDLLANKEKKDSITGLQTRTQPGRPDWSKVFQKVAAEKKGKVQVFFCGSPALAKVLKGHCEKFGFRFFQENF

Sequence of NADPH oxidase 2 (Homo sapiens) (P04839 whole entry, looked up): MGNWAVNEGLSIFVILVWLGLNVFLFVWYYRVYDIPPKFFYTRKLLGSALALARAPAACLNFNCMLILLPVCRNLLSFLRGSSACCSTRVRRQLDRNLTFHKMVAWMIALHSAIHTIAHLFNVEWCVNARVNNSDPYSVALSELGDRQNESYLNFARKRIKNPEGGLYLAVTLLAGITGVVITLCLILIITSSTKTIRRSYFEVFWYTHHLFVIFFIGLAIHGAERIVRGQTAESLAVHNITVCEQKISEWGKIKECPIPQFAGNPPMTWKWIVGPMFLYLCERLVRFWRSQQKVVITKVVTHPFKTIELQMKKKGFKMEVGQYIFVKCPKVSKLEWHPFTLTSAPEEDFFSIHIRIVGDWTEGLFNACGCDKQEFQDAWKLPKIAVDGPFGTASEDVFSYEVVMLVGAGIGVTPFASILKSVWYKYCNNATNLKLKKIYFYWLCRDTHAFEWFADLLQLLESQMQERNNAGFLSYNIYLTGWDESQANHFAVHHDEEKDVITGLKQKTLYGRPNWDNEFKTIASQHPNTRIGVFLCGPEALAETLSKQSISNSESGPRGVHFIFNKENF
Sequence of NADPH oxidase 4 (Homo sapiens) (Q9NPH5 whole entry, looked up): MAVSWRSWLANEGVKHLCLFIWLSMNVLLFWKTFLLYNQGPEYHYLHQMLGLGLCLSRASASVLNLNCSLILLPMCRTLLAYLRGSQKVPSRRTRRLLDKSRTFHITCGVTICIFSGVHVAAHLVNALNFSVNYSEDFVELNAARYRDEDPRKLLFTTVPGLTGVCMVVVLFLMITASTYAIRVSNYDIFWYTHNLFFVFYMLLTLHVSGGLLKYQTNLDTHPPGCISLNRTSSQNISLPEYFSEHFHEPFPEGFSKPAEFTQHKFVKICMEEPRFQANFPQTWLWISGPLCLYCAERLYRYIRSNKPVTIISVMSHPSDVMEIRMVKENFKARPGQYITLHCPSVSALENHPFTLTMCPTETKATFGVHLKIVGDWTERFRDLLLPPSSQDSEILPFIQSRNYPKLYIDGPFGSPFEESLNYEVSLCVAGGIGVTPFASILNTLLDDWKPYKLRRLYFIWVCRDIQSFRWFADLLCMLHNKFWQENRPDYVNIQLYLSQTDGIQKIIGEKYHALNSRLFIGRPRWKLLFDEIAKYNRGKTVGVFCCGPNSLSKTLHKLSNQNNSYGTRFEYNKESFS
Sequence of Streptavidin (Streptomyces avidinii) (P22629 whole entry, looked up): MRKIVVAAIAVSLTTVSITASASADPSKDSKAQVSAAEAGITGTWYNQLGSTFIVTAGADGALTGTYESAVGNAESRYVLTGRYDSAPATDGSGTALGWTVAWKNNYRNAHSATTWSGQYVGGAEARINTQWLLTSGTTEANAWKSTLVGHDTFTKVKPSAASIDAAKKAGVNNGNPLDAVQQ
Sequence of Torsin-1A (Homo sapiens) (O14656 whole entry, looked up): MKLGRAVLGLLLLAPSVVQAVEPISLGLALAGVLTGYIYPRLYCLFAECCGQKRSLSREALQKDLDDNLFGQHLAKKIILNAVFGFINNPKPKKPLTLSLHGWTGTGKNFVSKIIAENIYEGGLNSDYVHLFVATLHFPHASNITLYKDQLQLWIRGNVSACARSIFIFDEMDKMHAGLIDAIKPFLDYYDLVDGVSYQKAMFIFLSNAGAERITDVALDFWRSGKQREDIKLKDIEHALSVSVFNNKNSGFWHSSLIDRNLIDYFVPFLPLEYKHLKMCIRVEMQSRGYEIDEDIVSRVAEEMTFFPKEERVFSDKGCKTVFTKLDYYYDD

SMILES	composite z-score [1]	z-score [2]	z-score [3]	z-score [4]	z-score [5]	composite z-score [6]	composite z-score [7]	composite z-score (Torsin-1A (Homo sapiens) [8])	composite z-score (Torsin-1A (Homo sapiens) [9])	composite z-score [10]	z-score [11]	composite z-score [12]	z-score [13]	z-score [14]	z-score [15]	z-score [16]	z-score [17]	z-score [18]	z-score [19]	z-score [20]
Cc1ccccc1C(O)C1C=CC2C(=O)N(c3ccccc3)C(=O)C2N1Nc1ccc(C(C)C)cc1 (stereo not given)	0.0944	-0.0816 (inactive)	-0.481 (inactive)	0.812 (inactive)	0.131 (inactive)	1.26	0.176	-0.0717	0.62	0.214	-1.6 (inactive)	0.317	1.85 (inactive)	1.05 (inactive)	0.918 (inactive)	0.974 (inactive)	-0.405	-1.22 (inactive)	-4.14 (inactive)	-4.42
CN(C)C(=O)[C@]1(Cc2ccccc2N=[N+]=[N-])N=C(c2ccc(OCCCO)cc2)O[C@@H]1c1ccccc1N=[N+]=[N-]	0.46	-4.48 (inactive)	-0.938 (inactive)	0.0686 (inactive)	-1 (inactive)	1.41	-0.0162	1.49	0.799	0.428	1.02 (inactive)	0.431	30.7 (active)	25.6 (active)	1.15 (inactive)	7.43 (inactive)	2.53	-1.59 (inactive)	0.482 (inactive)	0.199
COC(=O)C(CC#Cc1ccc2c(c1)[C@]1(C(=O)N2)[C@H](c2ccc(OCCO)cc2)N2[C@H](c3ccccc3)[C@H](c3ccccc3)OC(=O)[C@H]2[C@@H]1C(=O)Nc1nc2ccccc2s1)C(=O)OC	0.35	-1.68 (inactive)	-1.39 (inactive)	-0.375 (inactive)	1.33 (inactive)	1.53	-0.157	1.36	0.414	0.588	1.99 (inactive)	-0.0611	4.42 (inactive)	1.76 (inactive)	0.66 (inactive)	1.82 (inactive)	-0.206	1.18 (inactive)	0.786 (inactive)	1.03
O=C(c1ccccc1)N1Cc2ccccc2C[C@@]2(COC(c3ccc(OCCCO)cc3)=N2)C1=O	0.406	-1.71 (inactive)	-0.0668 (inactive)	2.72 (inactive)	-0.152 (inactive)	0.298	0.167	0.655	0.787	1.33	-0.298 (inactive)	0.39	15.2 (active)	1.26 (inactive)	4.66 (inactive)	0.498 (inactive)	-0.107	0.137 (inactive)	-0.302 (inactive)	-0.983
CCC[C@@H]1C[C@@]1(CCC)[C@@H](NS(=O)(=O)c1cccc2cccnc12)c1ccc(Cl)cc1	0.0298	-2.15 (inactive)	-0.0939 (inactive)	-0.754 (inactive)	0.852 (inactive)	0.633	0.0966	-0.405	0.177	-1.33	-1.61 (inactive)	0.617	0.0126 (inactive)	0.765 (inactive)	-1.01 (inactive)	1.01 (inactive)	0.883	-0.357 (inactive)	-0.382 (inactive)	0.127
C=C(CCCC)/C(=C/C[C@@H](OC(C)=O)c1ccc(OCCO)cc1)c1cnc2ccccc2c1	-0.0157	-0.842 (inactive)	-1.02 (inactive)	1.21 (inactive)	-0.438 (inactive)	0.514	-0.0405	-0.197	0.101	1.77	1.04 (inactive)	0.0038	24 (active)	6.92 (inactive)	2.09 (inactive)	1.34 (inactive)	0.684	-1.98 (inactive)	-0.0832 (inactive)	-2.21
C=C[C@H](CO)NS(=O)(=O)c1ccc(Br)cc1	-0.269	0.116 (inactive)	0.564 (inactive)	0.643 (inactive)	1.79 (inactive)	0.257	-0.159	0.0757	-0.0632	0.156	1.25 (inactive)	-0.24	-0.261 (inactive)	-0.102 (inactive)	-0.154 (inactive)	0.325 (inactive)	0.0242	2.3 (inactive)	0.447 (inactive)	0.264
COCCOC(=O)N1C(=O)[C@@]2(c3cc(C#CC4(O)CCCCCC4)ccc31)[C@H](c1ccc(OCCO)cc1)N1[C@H](c3ccccc3)[C@H](c3ccccc3)OC(=O)[C@H]1[C@@H]2C(=O)N1CCN(c2ncccn2)CC1	0.499	-0.922 (inactive)	0.517 (inactive)	0.346 (inactive)	0.838 (inactive)	2.07	0.0541	0.782	0.629	1.17	-0.393 (inactive)	0.813	7.73 (inactive)	2.47 (inactive)	0.493 (inactive)	1.12 (inactive)	-0.537	1.61 (inactive)	0.854 (inactive)	1.83
